Compound activity from PubChem BioAssay.
This is a sample that favours compounds with a hit; in the whole collection about 1.5% have one here.
gsp antag: gsp mutant antagonism; 0.4% of 340,000 active; gsp-mutant cells, cAMP HTRF, 30 min; Potency, µM (highest dose often 76.9 µM), usual class: inhibitors; AID 624288; calls by dose curve; cell line not stated here;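 further: intracellular cAMP measured with PDE inhibitor Ro 20-1724 present during compound exposure; nearly all actives have a fitted effect of over 65% in size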
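Cells, 2000/well, grown 16–24 h in DMEM 10% FBS with 0.5 mg/ml G418, then compounds plus […] (300 uM addition stock), 30 min at 37C. cAMP read by HTRF (cAMP-d2 and anti-cAMP antibody-K in lysis buffer) after 30 min RT.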
mIDH1 inhibitor: blocks human mutant IDH1 R132H enzyme; O75874; IDH1-R132H enzyme, NADPH consumption, diaphorase/resazurin fluorescence; Potency, µM (doses to about 76.6 µM), most hits filed as inhibitors; 0.093% of 390,000 active; further: nearly all actives have a fitted effect of over 65% in size
Target sequence (O75874 whole entry R132H, stated change not applied): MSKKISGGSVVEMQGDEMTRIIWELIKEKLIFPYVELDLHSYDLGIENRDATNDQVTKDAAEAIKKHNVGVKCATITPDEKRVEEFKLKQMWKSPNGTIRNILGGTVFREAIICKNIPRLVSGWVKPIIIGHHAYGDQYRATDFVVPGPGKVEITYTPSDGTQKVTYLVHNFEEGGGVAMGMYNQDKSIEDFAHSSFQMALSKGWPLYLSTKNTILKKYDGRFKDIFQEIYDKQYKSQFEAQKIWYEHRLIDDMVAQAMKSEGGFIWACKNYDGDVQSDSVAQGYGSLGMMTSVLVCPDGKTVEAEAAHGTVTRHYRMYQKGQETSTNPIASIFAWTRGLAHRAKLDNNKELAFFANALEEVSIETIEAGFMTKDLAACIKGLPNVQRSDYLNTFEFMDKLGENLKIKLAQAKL
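IDH1-R132H (0.5 ug/mL) preincubated 30 min with compound, then NADPH (0.016 mM) and alpha-KG (2 mM) added; 80 min at RT, pH 7.5. Remaining NADPH coupled via diaphorase/resazurin to fluorescence (540/590 nm); concentration-response curves normalized to no-enzyme control.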
IL2 activator: activators of IL-2 | IL-2 activation reporter assay, cell-based qHTS; stimulated with anti-CD3/CD4/CD28 beads; in transgenic mouse T cells | activation, % (series mostly up to about 46 µM) | 0.065% of 360,000 active | AID 652025; in the data active means activation above about 50%; inconclusive means mostly about 30% to 49%
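EGFP and DsRed fluorescence is measured by plate cytometry in unstimulated transgenic mouse T cells exposed to compound for 60 minutes, then stimulated 18 hours at 37 degrees C with anti-CD3/anti-CD4 beads plus anti-CD28.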
BRCA1 expr act: BRCA1 expression activation | MCF7-BRCA1-FFLuc reporter, luminescence, 48 h; response scale: scaled: vehicle 0%, 10 µM genistein 100% | Potency, µM (titrated, usually from 46.1 µM), most hits filed as activators | 1.1% of 380,000 active | AID 624202; further: nearly all actives have a fitted effect of over 80% in size
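First, MCF7-BRCA1-FFLuc cells (2000/well) attach for 2 h; next, compounds are pin-added and incubated 48 h at 37 °C; finally, luciferase reagent is added and luminescence read after 15 min.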
gsp ag: activates gsp, the McCune-Albright syndrome mutation; gsp mutant cells, cAMP HTRF, 30 min; Potency, µM (series often up to 76.9 µM), hits mostly activators; 0.13% of 340,000 active; active means well fitted activation curve with a large enough effect; inconclusive means small, poorly fitted or top-dose-only effect, or another doubt; inactive means no such curve, though single readings can be large or run the other way; cell line not stated here;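 further: phosphodiesterase inhibitor Ro 20-1724 added with compounds to block cAMP breakdown; nearly all actives have a fitted effect of over 60% in size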
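Cells in DMEM/10% FBS with G418 were pretreated with compounds in DMSO plus […] (300 uM stock) for 30 min at 37C. cAMP was measured by HTRF (cAMP-d2 plus anti-cAMP antibody-K) after 30 min at room temperature.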
Each line names hits and unclear results; the compound was inactive in the other large screens. Unless noted, the call rests on the fitted dose curve; in most records, active means well fitted curve in the direction sought with a large enough effect; inconclusive means small, poorly fitted or top-dose-only effect, or another doubt; inactive means no such curve, though single readings can be large; an effect the other way counts as inactive or inconclusive.

Cc1[nH]c2ccccc2c1NC(=O)CN1CCN(c2cccc(C(F)(F)F)c2)CC1	gsp antag 50µM
O=C(CSc1ccc(-c2cccs2)nn1)c1cccs1	BRCA1 expr act 11µM
COc1ccc2nc(SCC(=O)C(C)(C)C)[nH]c2c1	BRCA1 expr act 7.94µM
CC1CCC(NC(=O)C(=O)Nc2ccc3c(c2)OCO3)CC1 (configuration not stated)	BRCA1 expr act 2.82µM
Cn1c(SCC(=O)c2ccccc2)nnc1-c1cccs1	BRCA1 expr act 10µM
O=C(Nc1ccc(F)cc1)C(c1cccc(F)c1)N1CCN(c2ccncc2)CC1 (configuration not stated)	none (no result: gsp antag, mIDH1 inhibitor, BRCA1 expr act, gsp ag)
COc1ccc2cc3cc(C(=O)NCCCN4CCc5ccccc5C4)sc3nc2c1	BRCA1 expr act 7.08µM
Cn1c(=O)cc(SCC(=O)NCCCN2CCOCC2)c2ccc(Cl)cc21	gsp ag 28.2µM
O=C(c1cc2c(=O)oc3ccccc3c2s1)N1CCN(c2cccc(Cl)c2)CC1	none (no result: gsp antag, IL2 activator, gsp ag)
Cc1ccc2c(c1)N(C(=O)N1CCC(C(=O)Nc3cccc(F)c3)CC1)CCO2	none (no result: gsp antag, IL2 activator, BRCA1 expr act, gsp ag)
COc1ccc(Cc2nc3ccc(C(=O)N4CCCC4)cc3o2)cc1	BRCA1 expr act 6.3µM, gsp ag inconclusive
O=C(Nc1sc2c(c1C(=O)O)CCCC2)c1ccc(Cl)cc1	gsp antag inconclusive, BRCA1 expr act inconclusive
O=S(=O)(Nc1cccc(F)c1)c1ccc(S(=O)(=O)N2CCOCC2)cc1	none (no result: gsp antag)
O=C(CCNC(=O)c1ccccc1Cl)Nc1nc2ccccc2s1	BRCA1 expr act 11µM (no result: gsp antag)
N#Cc1ccccc1NC(=O)c1ccc2c(Cl)c3c(nc2c1)CCCC3	BRCA1 expr act 6.3µM
CC(=O)c1cc(C#N)c(SCC(=O)OC(C)(C)C)nc1C	BRCA1 expr act 5.6µM
Cc1nnc(Cc2ccccc2)c2n[nH]c(C)c12	gsp ag inconclusive (no result: gsp antag)
c1ccc(CSc2ccc(-c3cccs3)nn2)nc1	BRCA1 expr act 7.9µM
COc1cccc(-n2c(C)cc(/C=C3\C(=N)N4N=C(CC(=O)N5CCOCC5)SC4=NC3=O)c2C)c1	none
N#C/C(=C\c1ccncc1)c1nc2ccccc2o1	none
COc1ccc(Cl)cc1NC(=O)CN(C)CC(=O)Nc1cc(OC)c(OC)c(OC)c1	none
CC(OC(=O)/C=C/c1cccc(Cl)c1)C(=O)NC1CCCCC1C (configuration not stated)	none
CCn1c(SCC(=O)c2ccccc2)nnc1-c1cnccn1	BRCA1 expr act 10µM
COc1ccc2nc3sc(C(=O)NCCN4CCc5ccccc5C4)cc3cc2c1	none
CC1CCCCN1C(=O)c1cnn2c1NC(=C1CC1)C=C2C(F)F (configuration not stated)	none (no result: gsp antag, mIDH1 inhibitor, IL2 activator, gsp ag)
O=C(Nc1ccccc1C(=O)O)c1ccc(NC(=O)c2ccc(Br)o2)cc1	gsp antag 35.5µM
Nn1c(SCc2ccccc2)nc2c(cnn2-c2ccccc2)c1=O	BRCA1 expr act 3.2µM, gsp ag inconclusive
O=C(O)CNS(=O)(=O)c1ccc2c(c1)Cc1cc(S(=O)(=O)NCC(=O)O)ccc1-2	gsp ag inconclusive
COc1ccc2sc(N(Cc3cccnc3)C(=O)c3ccc4c(c3)OCCO4)nc2c1	none (no result: gsp antag, IL2 activator, BRCA1 expr act, gsp ag)
COc1ccc(CCNC(=O)c2ccc3c(c2)CCN3S(C)(=O)=O)cc1OC	none (no result: gsp antag, IL2 activator, gsp ag)
Cc1[nH]n(-c2ccccc2)c(=O)c1C(c1ccc(O)c([N+](=O)[O-])c1)c1c(C)[nH]n(-c2ccccc2)c1=O	gsp antag 11µM
CC1CCCC(NC(=O)Cn2cc3c(n2)CCCCC3)C1C (configuration not stated)	none
O=C(CSc1nc2ccccc2nc1Cc1ccccc1F)Nc1cccc(C(F)(F)F)c1	none (no result: gsp antag, IL2 activator, BRCA1 expr act, gsp ag)
c1ccc(CSc2ccc(-c3cccs3)nn2)cc1	BRCA1 expr act inconclusive
Cc1cccc(C(=O)OCC(=O)c2ccc3c(c2)OCCO3)c1O	gsp antag inconclusive, BRCA1 expr act 6.3µM
O=C(c1nc(-c2ccc(Cl)cc2)n2c1CCCCC2)N1CCN(c2ccccc2F)CC1	none (no result: gsp antag, IL2 activator, BRCA1 expr act, gsp ag)
Cc1ccc(-c2cnn(-c3cccc([N+](=O)[O-])c3)c2N)cc1	BRCA1 expr act 5.62µM
O=S(=O)(c1ccc(OC(F)(F)F)cc1)N1CCN(c2nc(-c3ccccc3)nc3ccccc23)CC1	none (no result: gsp antag, mIDH1 inhibitor, IL2 activator, gsp ag)
CCN(Cc1cccc(S(=O)(=O)O)c1)c1ccc(C(=C2C=CC(=[N+](CC)Cc3cccc(S(=O)(=O)O)c3)C=C2)c2ccccc2S(=O)(=O)[O-])cc1	none (no result: gsp antag, mIDH1 inhibitor, IL2 activator, gsp ag)
O=C(O)c1ccccc1C=NNc1ccc([N+](=O)[O-])cn1	none
O=C(/C=C/c1cccs1)NCc1ccccc1	BRCA1 expr act 14.1µM
N#C/C(=C\Nc1ccccc1O)c1nc2ccccc2o1	gsp antag 50µM
COc1ccc(/C=C/C(=O)Nc2cccc(C(C)=O)c2)cc1	gsp antag inconclusive, BRCA1 expr act 4.5µM
Cc1[nH]c(=S)c(C#N)c(C)c1C(=O)Nc1ccccc1	gsp ag inconclusive
